Compounds with a hit are over-represented: about 1.6% of the library has one in this group of screens.
KCNQ2 inh: blocks the rat KCNQ2 potassium channel; O88943; CHO-K1 KCNQ2, FluxOR thallium flux, 20 min; stronger effect = lower value; B-score at 10 µM; actives 1.1% (n = 310,000); AID 2156;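 active = fluorescence ratio B-score at most minus 3 library SDs, with starting brightness B-score within 2 library SDs, cut at about -5.5 in these data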
Target sequence (O88943 whole entry, looked up): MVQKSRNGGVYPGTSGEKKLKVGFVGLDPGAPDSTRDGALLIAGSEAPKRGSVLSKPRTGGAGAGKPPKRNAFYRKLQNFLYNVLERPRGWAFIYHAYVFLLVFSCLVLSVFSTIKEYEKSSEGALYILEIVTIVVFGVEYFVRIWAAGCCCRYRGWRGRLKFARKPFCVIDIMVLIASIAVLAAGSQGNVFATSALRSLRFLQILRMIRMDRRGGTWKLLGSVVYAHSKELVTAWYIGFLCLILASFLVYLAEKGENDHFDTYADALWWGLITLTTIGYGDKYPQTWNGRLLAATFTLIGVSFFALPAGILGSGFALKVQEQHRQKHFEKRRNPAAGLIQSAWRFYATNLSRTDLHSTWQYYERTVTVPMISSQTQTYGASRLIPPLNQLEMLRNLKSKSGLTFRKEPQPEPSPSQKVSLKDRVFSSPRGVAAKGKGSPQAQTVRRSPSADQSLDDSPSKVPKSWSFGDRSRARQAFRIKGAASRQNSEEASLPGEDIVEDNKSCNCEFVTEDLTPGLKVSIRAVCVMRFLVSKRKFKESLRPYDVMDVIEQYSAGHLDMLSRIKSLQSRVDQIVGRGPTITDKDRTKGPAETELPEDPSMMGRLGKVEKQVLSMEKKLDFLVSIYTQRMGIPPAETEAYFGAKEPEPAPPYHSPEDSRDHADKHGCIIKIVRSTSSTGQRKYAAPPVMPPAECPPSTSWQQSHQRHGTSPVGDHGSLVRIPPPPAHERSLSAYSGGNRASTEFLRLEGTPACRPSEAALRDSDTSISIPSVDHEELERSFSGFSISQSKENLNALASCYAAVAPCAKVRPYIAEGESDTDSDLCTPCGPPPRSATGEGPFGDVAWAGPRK
KCNQ2 pot: enhances the rat KCNQ2 potassium channel; AID 2239; B-score at 10 µM; O88943; actives 0.54% (n = 310,000); CHO-K1 KCNQ2, FluxOR thallium flux fluorescence; stronger effect = higher value;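 active = fluorescence ratio B-score at least 3 SD of library B-scores, with initial fluorescence B-score within 3 of them, cut at about 5.3 in these data; same plate scores as AID 2156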;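 note: B-score of peak minus minimum over baseline fluorescence ratio after K+ and Tl+ stimulus; positive B-score means potentiation of KCNQ2 with more thallium influx and brighter signal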
Large screens that a line does not name were inactive.

O=C(Nc1ccc(C(O)(C(F)(F)F)C(F)(F)F)cc1)c1ccc(Cl)c([N+](=O)[O-])c1	KCNQ2 inh -7
CC1CCCC(C)N1/N=C/c1ccc(C(=O)O)cc1 (stereo not drawn)	none (no result: KCNQ2 pot)
COc1ccc(-c2nc(CN(CC3CCC(=O)N3)C(C)C)c(C)o2)c(C)c1C (stereo not drawn)	KCNQ2 inh -6.69
CC(C)c1ccc(NC(=O)[C@H](Cc2c[nH]c3ccccc23)NC(=O)[C@@H]2Cc3ccccc3CN2)cc1	KCNQ2 inh -8.2
COC1(c2cc(-c3ccccc3)nc(N)n2)CCCCC1	none (no result: KCNQ2 pot)
c1ccc(CCNc2ncnc3ccccc23)cc1	none (no result: KCNQ2 pot)
COc1ccc(CNc2ncc(-c3ccccc3)n2C)c2ccccc12	KCNQ2 inh -5.7
CN1CCN(c2nnc(-c3ccccc3)c(-c3ccccc3)n2)CC1	none
CC(=O)CN1Cc2ccccc2/C1=N\C(=O)Nc1ccccc1	none
COc1ccc(NC(=O)/C(=C\c2cc(OC)c(OC)cc2[N+](=O)[O-])NC(=O)c2ccccc2)cc1	KCNQ2 inh -7.2
COc1ccc(OC)c(NC(=O)NNC(=O)COc2ccc(-c3ccccc3)cc2)c1	none (no result: KCNQ2 pot)
CC(=O)Nc1cccc(NC(=O)CSc2ncc(-c3ccc(Cl)cc3)n2Cc2ccco2)c1	KCNQ2 inh -6.6
Cn1c(SCC(=O)c2ccccc2)nnc1-c1ccc(O)cc1	none
CCc1nc2ccccc2c(C(=O)OCC(=O)NC(=O)c2cccn2C)c1C	KCNQ2 inh -5.6
Cn1c(CNc2nc3ccccc3n2CCN2CCCCC2)nc2ccccc21	none (no result: KCNQ2 pot)
O=C(/C=C/c1ccc([N+](=O)[O-])cc1)c1cccs1	none (no result: KCNQ2 pot)
Cc1ccc2c(Cl)cc(Cl)c(OCC(=O)NC(C)(C)C)c2n1	KCNQ2 inh -7
Cc1cc(C)nc(NCC(O)COc2ccccc2C)n1 (stereo not drawn)	KCNQ2 inh -5.86
O=C(NNC(=O)c1cc(-c2ccncc2)nc2ccccc12)Nc1ccc(F)cc1	none
Cc1c(C)c2ccc(OCC(=O)Nc3ccccn3)cc2oc1=O	none (no result: KCNQ2 pot)
COc1ccccc1CCNC(=O)c1ccc(Br)s1	KCNQ2 inh -6.3
CC(C)Cn1cc(C(=O)N2CCC(C)CC2)c2c3ccccc3n(C)c2c1=O	KCNQ2 inh -7
CCCCOc1ccc(C(=O)N/C(=C\c2cccc([N+](=O)[O-])c2)C(=O)OCCC)cc1	none (no result: KCNQ2 pot)
Cc1ccc2c(c1)-c1ncc(C(=O)c3cc(Br)ccc3O)cc1CO2	KCNQ2 inh -7.4
CCN(CC(=O)Nc1ccccc1OC)C(=O)c1cc(-c2ccccc2)nn1-c1ccccc1	none (no result: KCNQ2 pot)
Cc1ccc(C)n1-n1cnc2sc3c(c2c1=O)CCCCC3	KCNQ2 inh -7.5
CCCN(CC1CC1)C(=O)COc1ccccc1C(=O)NCc1ccccc1	KCNQ2 inh -7.7
CCCCn1c(N)c(C(=S)NC(=O)CC(C)(C)C)c(=O)n(C)c1=O	KCNQ2 pot 6.9
CCCn1c(O)c(N=NC(=O)c2cccnc2)c2cc(Br)ccc21	none (no result: KCNQ2 pot)
CC1CCN(S(=O)(=O)CCNC(=O)c2ccc(F)cc2)CC1	none
Cc1ccc2nc(-c3cccc(Br)c3)cc(C(=O)NC3=NCCS3)c2c1	KCNQ2 inh -7.28
Nc1cc(C(=O)N/N=C/c2cccc([N+](=O)[O-])c2)n[nH]c1=O	none
O=C(COC(=O)CNC(=O)c1ccc(Cl)c([N+](=O)[O-])c1)NC(=O)CN1CCCC1=O	none (no result: KCNQ2 pot)
CCN(CC(=O)Nc1ccc2c(c1)OCCO2)C(=O)c1ccc(Cl)cc1Cl	none (no result: KCNQ2 pot)
Cc1cccc(N2CCN(C(=O)N3CCCCC3)CC2)c1C	none (no result: KCNQ2 pot)
CC(NC(=O)Cc1cccs1)C(c1cccs1)N1CCN(c2ccccc2)CC1 (stereo not drawn)	KCNQ2 pot 8.2
CC1(c2nnc(-c3cccc(Cl)c3)o2)CC(c2ccccc2Br)=NO1 (stereo not drawn)	none (no result: KCNQ2 pot)
COc1ccc(CNC(=O)CN2C(=O)C(C)N(c3ccc(C)cc3)C2=O)cc1 (stereo not drawn)	none (no result: KCNQ2 pot)
Cc1cc(C)n2nc(C(=O)OCC(=O)N3CC(C)CC(C)C3)nc2n1 (stereo not drawn)	none (no result: KCNQ2 pot)
CC(C)c1ccc(NC(=O)c2ccc(NC3=NC4CS(=O)(=O)CC4S3)cc2)cc1 (stereo not drawn)	none
COc1ccccc1N1CCN(Cc2ccc(OC)c(OC)c2OC)CC1	none (no result: KCNQ2 pot)
CCn1c(=O)c(C(=O)NCCc2ccc(OC)c(OC)c2)c(O)c2ccccc21	none (no result: KCNQ2 pot)
CCCNC(=O)c1ccc(N2CCC3(CC2)CC(c2ccccc2)=NO3)c(NC(=O)c2ccc(Br)cc2)c1	none (no result: KCNQ2 pot)
Cc1cccc(C(=O)OCC(=O)N(CC(C)C)c2c(N)n(Cc3ccccc3)c(=O)[nH]c2=O)c1O	none
CC1=Nc2ccccc2/C1=C/c1nc(-c2ccc(C)s2)oc1O	none (no result: KCNQ2 pot)
O=C(COc1ccc(Br)cc1)N1CCC(c2ccccc2)C1 (stereo not drawn)	KCNQ2 inh -5.6
CCOC(=O)C1=C(C)n2c(s/c(=C/c3cccc([N+](=O)[O-])c3)c2=O)=NC1c1ccc(O)c(OC)c1 (stereo not drawn)	KCNQ2 inh -6.1
COc1cc(OC)cc(C(=O)NN(CCC#N)C2=NS(=O)(=O)c3ccccc32)c1	none
COc1ccc(/C=N/NC(=O)c2ccccc2OCc2ccccc2)c(OC)c1	KCNQ2 inh -6.8
COc1ccccc1OCC(=O)N(Cc1nc(-c2ccccc2)no1)C(C)C	none
CCc1nnc(NC(=O)CCC(=O)Nc2ccc(Cl)cc2)s1	none (no result: KCNQ2 pot)
CCOP(=O)(OCC)c1nc(-c2cccc3ccccc23)oc1N1CCCCC1	KCNQ2 inh -6.1
COc1ccc2oc(C(=O)N(Cc3ccco3)Cc3cccs3)c(C)c2c1	KCNQ2 inh -5.8
COc1cc(CC(=O)N(C)CC(=O)Nc2cc(C)ccc2C)cc(OC)c1OC	none
O=C(N/N=C/c1ccccn1)c1cc(-c2ccc(Cl)cc2)nc2ccccc12	KCNQ2 pot 9.6
COc1ccc(-c2cc(C(F)(F)F)n3nc(C(=O)NCc4ccco4)cc3n2)cc1OC	KCNQ2 inh -5.6
COc1cccc(NC(=O)c2cc3ccccc3cc2OC)c1	none (no result: KCNQ2 pot)
Cc1ccc(NC(=O)COC(=O)COc2cccc3c2OC(C)(C)C3)c(C)c1	none
O=C1NC2(CCCc3ccccc32)C(=O)N1Cc1nnc(-c2ccccc2Br)o1 (stereo not drawn)	none (no result: KCNQ2 pot)
O=c1c2ccccc2cnn1Cc1n[nH]c(=S)n1-c1ccccc1Cl	none (no result: KCNQ2 pot)
O=C(CSc1ccc(F)cc1)NCC1(N2CCOCC2)CCCCC1	none (no result: KCNQ2 pot)
Cc1ccc(S(=O)(=O)N2CCC(C(N)=O)CC2)cc1[N+](=O)[O-]	none (no result: KCNQ2 pot)
CC(C)(C)c1csc(NC(=O)c2ccc(Cl)s2)n1	none
CC(=O)N1CCOc2ccc(S(=O)(=O)NCc3ccccc3Cl)cc21	none (no result: KCNQ2 pot)
O=C(/C=C/c1ccccc1)c1cc(Br)ccc(=O)c1O	none
OCCNc1ncnc2c1c(-c1ccccc1)c(-c1ccccc1)n2Cc1ccco1	none (no result: KCNQ2 pot)
O=C(NCC1CCCN(Cc2ccccc2F)C1)c1cccc(C(F)(F)F)c1 (stereo not drawn)	none (no result: KCNQ2 pot)
CC(=O)C(Cc1ccccc1)NC(=O)CN1CCc2ccccc2C1 (stereo not drawn)	none (no result: KCNQ2 pot)
COc1ccc(N2CCN(C(CNC(=O)C(=O)NCCc3c[nH]c4ccccc34)c3ccco3)CC2)cc1 (stereo not drawn)	none
CCN(CCNC(=O)C1CCCN(Cc2nc(-c3ccc(OC)cc3)oc2C)C1)c1ccccc1 (stereo not drawn)	KCNQ2 inh -8.7
COC(=O)c1c(NC(=O)COC(=O)CNC(=O)C2CCCCC2)sc(C)c1C	none
CC(C)(C)n1nnnc1C(c1cccs1)N(Cc1cccnc1)Cc1ccccc1Cl (stereo not drawn)	KCNQ2 inh -6.18
Cc1onc(-c2ccccc2Cl)c1NC(=O)NCc1cccs1	none
CCOC(=O)C(C#N)(Cc1cc(OC)cc(OC)c1)Cc1cc(OC)cc(OC)c1	none (no result: KCNQ2 pot)
Cc1ccc([N+](=O)[O-])c(OCCCN2CCC(Cc3ccccc3)CC2)c1	none (no result: KCNQ2 pot)
CCOC(=O)c1cc[nH]c1C	none (no result: KCNQ2 pot)

Screening data from PubChem BioAssay.
